# Data published in PubChem BioAssay (EPA / NIEHS).
# “And” between values parts separate entries of the source, which are not always exact repeats. Identical values can stand only once. Some structures have more than one record in an assay (separate samples or runs), and their calls can disagree. The source made the active and inactive calls. Rule for the calls: active = hit-call score of the fitted dose curve at least 0.9, where 1 is the maximum; inactive = score below 0.9.
# Assay: ATG_ISRE_CIS: Attagene CIS-FACTORIAL HepG2 Assay for human Interferon Regulatory Factor 1 (IRF1) binding to an Interferon-Stimulated Response Element (ISRE) (AID 2282948)
# Details: HepG2 ISRE cis-reporter (Attagene), mRNA transcription readout; actives raise or lower the signal
# Method: ATG_CIS is a cell-based, multiplexed-readout assay that uses HepG2, a human liver cell line, with measurements taken at 24 hours after chemical dosing in a 24-well plate.ATG_ISRE_CIS is one of 52 assay component(s) measured or calculated from the ATG_CIS assay. It is designed to make measurements of mRNA induction, a form of inducible reporter, as detected with fluorescence intensity signals by Reverse transcription polymerase chain reaction (RT-PCR) and Capillary electrophoresis technology.Data from the assay component ATG_ISRE_CIS was analyzed into 1 assay endpoint. This assay endpoint, ATG_ISRE_CIS, was analyzed with bidirectional fitting relative to DMSO as the negative control and baseline of activity. Using a type of inducible reporter, measures of mRNA for gain or loss-of-signal activity can be used to understand the reporter gene at the transcription factor-level as they relate to the gene IRF1. Furthermore, this assay endpoint can be referred to as a primary readout, because this assay has produced multiple assay endpoints where this one serves a reporter gene function. To generalize the intended target to other relatable targets, this assay endpoint is annotated to the dna binding intended target family, where the subfamily is interferon regulatory factors.
# Human liver HepG2 cells are transiently transfected with multiple reporter transcription units (MRTUs) in 6-well plates using FuGene 6 reagent (Roche; 3 ml FuGene/1 mg DNA). The MRTU constructs are regulated by a cis-regulating element (promoter). […] A major difference between the CIS and TRANS system is that in CIS activities of endogenous TFs are measured, whereas the TRANS assay evaluates changes in activities of exogenous, chimeric NR-Gal4 proteins. […] At the end of 24 hour incubation, total RNA was isolated using TriZol reagent (Invitrogen). The isolated RNA is then reverse-transcribed using oligo(dT) primer and Mo-MLV reverse transcriptase (Invitrogen) with DNAse I (Ambion) treatment for 30 min. The one-tenth of the produced cDNA was amplified by PCR using Taq DNA polymerase (Invitrogen) and two reporter sequence-specific primers. The PCR products were fluorescently labeled by primer extension with 6-arboxyfluorescein (6-FAM) 5'-labeled reporter sequence-specific primer (2 min at 95 C, 20 s at 68 C and 10 min at 72 C) and these products were digested with 5U of HpaI (New England Biolabs) for 2h at 37 C. The fragments were purified using Qiaquick PCR columns (Qiagen), analyzed on an ABI 3130xL genetic analyzer (Applied Biosystems) with peak positions identified by using a set of X-rhodamine (ROX)-labeled MapMarker1000 molecular weight standards (BioVentures). The raw capillary electrophoresis data was processed using Attagraph software (Attagene).
SMILES,outcome,AC50
NC(=O)c1nc(-c2cccc(-c3cc(F)ccc3OCC(F)(F)C(F)(F)F)c2)n[nH]1,inactive,–
Cc1occc1C(=O)Nc1ccc(C(=O)N2CCC(F)(F)/C(=C\C(=O)N3CCC(N4CCCCC4)CC3)c3ccccc32)cc1,–,34.5 µM (active)
CN1C(=O)CC[C@H]1c1cccnc1,inactive,–
CC(C)(c1cc(Br)c(O)c(Br)c1)c1cc(Br)c(O)c(Br)c1,inactive,44.8 µM (active)
Cc1c2ccccc2c(C)c2c1ccc1ccccc12,inactive,–
NCc1cccc(C2CCN(C(=O)c3ccc(C#Cc4ccccc4F)o3)CC2)c1,–,19.4 µM (active)
COc1cc(C(=O)NC2CCN(C)CC2)ccc1Nc1ncc2c(n1)N(C1CCCC1)CC(F)(F)C(=O)N2C,–,4.8 µM (active)
O=c1ccc2ccccc2o1,inactive,–
CCCOC(=O)c1cc(O)c(O)c(O)c1,inactive,–
c1ccc(C[n+]2cccc3ccccc32)cc1,inactive,–
CCCCOC(=O)CC(CC(=O)OCCCC)(OC(C)=O)C(=O)OCCCC,inactive,26.7 µM (active)
CCN(CC)C(=O)c1cc(S(=O)(=O)Cc2ccccc2)c(N2CCC(c3ccccc3)CC2)cc1N(CC)CCN(C)C,inactive,–
Cc1ccc2oc(CN(Cc3ccccc3)C(=O)Nc3c(F)cc(F)cc3F)c(-c3ccc(Cl)cc3)c2c1,inactive,–
CC[C@@H]1C[C@H](N(Cc2cc(C(F)(F)F)cc(C(F)(F)F)c2)C(C)=O)c2cc(C(F)(F)F)ccc2N1C(=O)OC(C)C,inactive,–
CC/C(=C(/CC)c1ccc(O)cc1)c1ccc(O)cc1,inactive,11.1 µM (active)
O=C1CCC(C2CCCCC2)CC1,inactive,134 µM (active)
CC1(C)NC(=O)N(c2ccc([N+](=O)[O-])c(C(F)(F)F)c2)C1=O,inactive,–

SMILES,outcome,AC50
O=C1c2ccccc2C(=O)N1CCc1noc(-c2ccc(CN3CCCCCC3)s2)n1,inactive,–
O=C=NCCCCCCN=C=O,inactive,–
CCCCCCCCOC(=O)c1cc(O)c(O)c(O)c1,inactive,–
CC[C@H](NC(=O)c1cc(F)ccc1NS(=O)(=O)c1cccc2cccnc12)c1ccccc1,inactive,–
CCCC(=O)OCCC(C)C,inactive,–
O=CCCCC=O,inactive,125 µM (active)
CO[C@H]1/C=C/O[C@@]2(C)Oc3c(C)c(O)c4c(O)c(c(/C=N/N5CCN(C)CC5)c(O)c4c3C2=O)NC(=O)/C(C)=C\C=C\[C@H](C)[C@H](O)[C@@H](C)[C@@H](O)[C@@H](C)[C@H](OC(C)=O)[C@@H]1C,inactive,–
CC(=O)N1CCN(c2ccc(OC[C@H]3CO[C@](Cn4ccnc4)(c4ccc(Cl)cc4Cl)O3)cc2)CC1,–,15.1 µM (active)
Cc1cn([C@H]2C[C@H](N=[N+]=[N-])[C@@H](CO)O2)c(=O)[nH]c1=O,inactive,–
OCCO,inactive,–
C[C@]12CC[C@@H]3c4ccc(O)cc4CC[C@H]3[C@@H]1CC[C@H]2O,inactive,–
O=c1[nH]sc2ccccc12,–,33.4 µM (active)
Oc1ccc2ccccc2c1,inactive,100 µM (active)
O=C1O[C@H]([C@@H](O)CO)C(O)=C1O,inactive,–
CCCCOC(=O)c1ccc(O)cc1,inactive,148 µM (active) and 151 µM (active)
CCCCCc1ccc(N)cc1,inactive,–
